In PubChem BioAssay AID602289 (National Center for Advancing Translational Sciences (NCATS), 2012):
About 40 (2%) of roughly 2,400 compounds were called active. Inconclusive results (about 1%) are left out.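 Rule for the calls: active = inhibition at or above 60%; inconclusive = inhibition from 0% up to below 60%; inactive = no inhibition observed.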 This excerpt belongs to a sample that is enriched for actives.

experiment: qHTS Assay for Small Molecule Inhibitors of Mitochondrial Division or Activators of Mitochondrial Fusion: Hit Validation in Malachite Green Assay; details: purified GTPase, malachite green phosphate release, A650; stronger effect = higher value;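 for inhibition: plate controls were DMSO wells with GTPase for no effect and protein-free buffer wells for full effect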
From the text: The budding yeast S. cerevisiae is a powerful system to study mitochondrial fusion. Unlike other organisms, yeast cells without functional mitochondrial DNA (mtDNA) can be propagated and studied as long as they maintain a mitochondrial compartment and are provided with a fermentable carbon source. When mitochondrial fusion is blocked in yeast, mitochondrial tubules rapidly fragment and division continues unopposed. Under conditions where fusion is compromised in mammalian cells, nearly identical changes in mitochondrial structure have been observed. Thus, these findings indicate that steady state mitochondrial structure in cells is a characteristic and specific indicator of fusion activity. Mounting evidence has pointed to a connection between mitochondrial dynamics and apoptosis in mammalian cells. These studies indicate that in mammalian cells mitochondrial dynamics are more integrated into cellular processes than in yeast cells and have evolved not only to distribute the organelle but also to aid in the regulation of cellular homeostasis. Mitochondrial fusion proteins attenuate apoptosis by inhibiting the release of cytochrome c from mitochondria, in part by controlling cristae structures. Thus, small molecules that inhibit mitochondrial fusion may promote apoptosis and potentially act as novel chemotherapeutics and stimulation of apoptosis has become an attractive target of anti-cancer therapies. To identify inhibitors of mitochondrial division, we exploit the growth phenotypes of mitochondrial fusion-defective mutants. The temperature sensitive fusion alleles, such as fzo1-1 and mgm1-5, cause mitochondrial membranes to fragment in cells under non-permissive conditions and cells lose mtDNA, and are unable to grow in the presence of non-fermentable carbon source glycerol. Inhibiting mitochondrial division rescues growth. The hits were tested by the assay provider in a malachite green assay. NIH Chemical Genomics Center [NCGC] NIH Molecular Libraries Probe Production Centers Network [MLPCN] MLPCN Grant: MH081279 Assay Submitter (PI): Jodi M. Nunnari
Malachite Green Reagent Malachite Green carbinol base- Aldrich 229105 Ammonium molybdate - Sigma A7302 For 100 mL Malachite Green reagent in 1N HCl 16 mL conc. HCL + 32 mL H20 = 48 mL 4N HCl 34 mg malachite green base into 40 mL 1N HCl (10 mL 4N HCl + 30 mL H20) 1 g ammonium molybdate in 15 mL 4N HCl Mix Solutions together. Bring up to […] with H2O. Filter using a 0.2 um tissue culture filter unit (has plastic bottle attached) store at 4 masculine C. (Avoid Glassware/Plastics washed in detergent. Mix solutions in 50 mL conical vials.) For 20 uL reaction volume 1.0 uL Test Drug or DMSO: Added first to each well […]: 25 mM Hepes/Pipes pH 7.0 (H/P) 2.0 uL: 50 mM MgCl2 (final 5mM) 2.32 uL: 1 M NaCl (with contributing protein salt, Final = 150mM) 13.4 uL per reaction. Can be mixed in larger volume (Mini Master Mix) 1.6 uL: Protein 7.5 uM or Protein Freezing Buffer. (Final = 0.6uM) After Protein Added to mini Master Mix, 15ul Total Master Mix added to each well with drug. 4 uL: 500 uM GTP (Final = 100uM), Dilute with 25 mM H/P, store on ice. 20 uL Total Volume Make Master Mix: (Calculate desired reactions and add a few for multi-channel pipetting volume). Multiply the number of desired reactions by 13.4 uL for total Mini Master volume. Multiply the number of desired reactions by 1.6 uL for total Protein volume. Mix, and keep on ice until added to wells. Add 15 uL of Master Mix to each reaction well, incubate with drug for 10 min. For Positive (No Drug) controls add 15 uL Master Mix to wells with only 1 uL DMSO. Make PFB (Protein Freezing Buffer) (no Protein) Master Mix. Multiply the number of desired reactions by 13.4 uL for total Mini Master volume. Multiply the number of desired reactions by 1.6 uL for total PFB volume. Mix, and keep on ice until added to wells Add 10 uL of PFBMaster Mix to each Phosphate Standards well, and 15 uL to each negative control well with DMSO. […]

Compound	inhibition
Cc1c(NC(=O)c2cccs2)cccc1-c1nc2ccccc2s1	85.9% (active)
COc1ccc(C(=O)CSc2ccc(-c3ccc(C)cc3)nn2)cc1	inactive
O=C(COc1ccc(F)cc1Br)Nc1ccccc1N1CCOCC1	inactive
Cc1ccc2c(=O)cc(C(=O)NCc3ccccc3)oc2c1C	inactive
O=C(CCNC(=O)c1ccccc1Cl)Nc1ccc(Cl)c(C(F)(F)F)c1	inactive
CCC(C)N1C(=O)S/C(=C/c2ccc(N3CCOCC3)cc2C)C1=O (stereo not drawn)	inactive
CCCCn1c(N2CCC(Cc3ccccc3)CC2)nc2c1c(=O)[nH]c(=O)n2C	inactive
CCN(Cc1ccccc1)C(=O)c1oc2ccc(S(=O)(=O)N3CCOCC3)cc2c1C	inactive
CCCCC(c1nnnn1CC1CCCO1)N1CCN(c2nc3ccccc3s2)CC1 (stereo not drawn)	inactive
Cc1ccc(-n2nnnc2SCC(=O)c2cc(C)n(-c3cc(C)on3)c2C)c(C)c1	inactive
Cc1c(Cl)cccc1Nc1nc(N)nc(CSc2nc3ccccc3s2)n1	inactive
COCCCNc1nc2ccccc2nc1NS(=O)(=O)c1cccc(Cl)c1	inactive
N#CC(Sc1ccccn1)c1ccc(Cl)cc1 (stereo not drawn)	65.5% (active)
COc1cccc(COc2ccc3c(C)cc(=O)oc3c2)c1	inactive
O=C(/C=C/c1ccccc1Cl)c1ccc[nH]1	inactive
Cc1ccc(Cl)cc1N1CCN(C(=O)c2noc(C)c2[N+](=O)[O-])CC1	inactive
COCc1nc2sc3c(c2c(=O)[nH]1)CCCC3	inactive
CNC(=O)c1ccsc1NC(=O)c1ccccc1	inactive
CCN(CC)C(=O)CSc1nc2cc3c(cc2c(=O)n1CCCCCC(=O)NCc1ccc(OC)cc1)OCO3	inactive
COC(=O)c1sc2nc(C)nc(SCC(=O)C(C)(C)C)c2c1C	inactive
CC(=O)c1cccc(NC(=O)c2ccc(-c3ccccc3[N+](=O)[O-])o2)c1	inactive
Cc1ccc(C)c(/C=C/C(=O)c2ccccc(=O)c2O)c1	73.2% (active)
COc1cc2c(c(OC)c1OC)-c1c(cc3c(c1O)OCO3)C[C@@H](C)[C@@H](C)C2	inactive
CCOC(=O)N=Nc1c(O)n(Cc2ccccc2)c2ccccc12	inactive
